Compound activity (PubChem)
Compounds with a hit are over-represented: about 1.6% of the library has one in this group of screens.
DYRK1A inh = blocks rat Dyrk1A kinase activity. 310,000 compounds, 0.43% hits. inhibition, % at 12.5 µM. ADP-Glo luminescence, NFATc1 peptide. AID 504441; in the data active means inhibition above about 50%;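 further: plate controls were vehicle with enzyme for no effect and no enzyme for full effect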
Beta2AR agonist = agonists of human beta-2 adrenergic receptor inducing internalization; P07550; Am2.2-beta2AR cells, FAP receptor internalization, flow cytometry; response, % (no concentration beside the values); 340,000 compounds, 0.43% hits; AID 504454;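 active means response above a set limit, near 3 SD of response in nonfluorescent compounds, cut at about 42% in these data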
Target sequence (P07550 whole entry, looked up): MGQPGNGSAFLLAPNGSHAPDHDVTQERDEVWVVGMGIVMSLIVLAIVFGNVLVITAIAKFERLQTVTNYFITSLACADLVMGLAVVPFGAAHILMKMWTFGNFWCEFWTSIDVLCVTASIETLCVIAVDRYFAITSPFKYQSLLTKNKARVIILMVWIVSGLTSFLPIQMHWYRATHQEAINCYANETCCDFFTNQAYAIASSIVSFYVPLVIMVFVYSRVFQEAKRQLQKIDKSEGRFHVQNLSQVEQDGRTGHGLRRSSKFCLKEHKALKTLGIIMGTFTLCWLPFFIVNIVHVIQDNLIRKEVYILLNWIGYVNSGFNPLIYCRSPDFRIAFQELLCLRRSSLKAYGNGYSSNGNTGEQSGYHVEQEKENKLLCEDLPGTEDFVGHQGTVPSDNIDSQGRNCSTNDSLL
dFosB act = activators of mouse delta FosB homodimer. activation, % at 25 µM. 340,000 compounds, 0.99% hits. AID 493131. P13346. purified delta FosB, TAMRA-CDK5 oligo fluorescence polarization; percent of positive-control signal above neutral wells;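 active means mean activation above about 17%, with every replicate also reaching it, limit read from the data, passing the limit was not always enough; inconclusive means only one of the two conditions met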
Bfl-1 A1 inh = inhibitors of the anti-apoptotic protein A1, read as caspase activation | AID 2462 | MEF A1-2A-BIM cells, Caspase-Glo 3/7 luminescence, 3 h; percent of clofoctol response, vehicle zero | caspase activation, % (test concentration not listed) | 330,000 compounds, 0.066% hits;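 active means over half of replicate activation scores above 10%, or exactly half above 10 with the replicate mean above 10; inconclusive means replicate mean below 10 yet half the replicates above 10; inactive means over half of replicates below 10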
The depositor's hits bear a star; i = inactive; ? = inconclusive; nt = not tested or not shown.

SMILES	DYRK1A inh	Beta2AR agonist	dFosB act	Bfl-1 A1 inh
COc1cc(/C=C2/NC(=O)NC2=O)ccc1OCC(=O)Nc1ccc(F)cc1	-7	2	6	0
O=[N+]([O-])c1cc([N+](=O)[O-])c2cccnc2c1Oc1ccccc1O	11	51*	2	1
COc1ccc(OC)c(-c2csc(NC(=O)COC(=O)C3CCC3)n2)c1	3	7	-5	0
COc1ccc(Nc2nc(NCc3ccco3)nc(N/N=C/c3ccccc3)n2)cc1	-2	10	29*	0
CCOC(=O)c1c(NC(=O)COC(=O)c2cnccn2)sc(C(=O)NC)c1C	nt	-5	39*	1
CCc1cc2ccc(C)cc2nc1SCC(=O)Nc1cc(C)on1	nt	1	-7	0
OCCNCC(O)Cn1c2ccccc2c2ccccc21 (stereo not drawn)	-7	-4	-3	-1
CC(C)(C)OC(=O)CNC(=O)c1[nH]cnc1C(=O)Nc1ccc(CNC(=O)OC(C)(C)C)cc1	8	23	-13	?
COc1cc(SC)ccc1C(=O)NNC(=O)c1cc(C)oc1C	-5	-6	-4	-12
Cc1sc2nc(SCCN(C)C)n(-c3ccccc3)c(=O)c2c1-c1ccc(F)cc1	-3	0	22*	0
O=C(c1cccs1)N1N=C(c2ccccc2)CC1c1ccccc1O (stereo not drawn)	-2	-10	31*	0
O[C@@H]1[C@@H](O)C=C2CCN3Cc4cc5c(cc4[C@H]1C23)OCO5 (stereo partly drawn)	0	61*	0	0
CCc1cc([N+](=O)[O-])cc(CC)c1N	70*	7	-4	0
COc1ccccc1CNc1nc(-c2cc(C)n(C)c2C)cs1	-11	18	18*	nt
CCN(CC)c1ccc(C(=C2C=CC(=[N+](CC)CC)C=C2)c2ccccc2)cc1	-2	59*	-11	nt
COC(=O)C1CN(C(=O)COc2ccc(Cl)cc2C)c2ccccc2O1 (stereo not drawn)	-4	8	-5	-1
O=c1oc(Nc2cccc(F)c2)nc2ccccc12	8	2	-2	-8
Cn1cnnc1SCc1ccc(C(=O)N=Nc2c(O)n(C)c3ccccc23)cc1	2	100*	-6	0
N/C(=N\OC(=O)COc1ccc(Br)cc1Cl)c1cccnc1	-3	-5	20*	0
O=C(NCc1ccc2c(c1)OCO2)C(=O)Nc1cc2c3c(c1)CC(=O)N3CCC2	18	1	-2	0
CCOc1ccccc1C1c2[nH]c3ccccc3c2C[C@H]2C(=O)N(C3CCN(Cc4ccccc4)CC3)CC(=O)N12 (stereo partly drawn)	-4	15	63*	0
CCS(=O)(=O)c1ncc(Cl)c(C(=O)Nc2ccc(S(=O)(=O)N3CCC(C)CC3)cc2)n1	-5	24	-10	42*
Cc1ccc(OCC(=O)N(C)C2CCCCC2)c([N+](=O)[O-])n1	-5	-3	-5	-1
CC1CCC(NC(=O)C2CCN(c3c4c(nc5ncnn35)CCC4)CC2)CC1 (stereo not drawn)	0	-5	-2	-1
O=C(N/N=C/c1ccncc1)c1cccc(NC(=O)c2ccccc2Cl)c1	7	7	-12	-1
SMILES	DYRK1A inh	Beta2AR agonist	dFosB act	Bfl-1 A1 inh
Cc1cc(NC(=O)CN2C(=O)/C(=C/c3ccccc3F)SC2=S)no1	-7	14	?	0
CCC[C@@H](CN1CCC[C@H]1CN1C(N)=NC[C@H]1CC(C)C)N1C[C@@H](Cc2ccccc2)N(CCc2ccc(Cl)c(Cl)c2)C1=N	-1	1	3	1
COc1ccc2c(c1)C(=NNC(=O)c1ccccn1)c1cc(OC)ccc1-2	45	43*	-17	0
COc1ccc(C(CNC(=O)c2ccc(OCc3c(C)noc3C)cc2)N2CCCC2)cc1 (stereo not drawn)	4	1	-11	1
O=C(/C=C/c1ccco1)NC(=S)Nc1ccc(N2CCCC2)cc1	0	44*	-8	2
COc1cc(/C=C2\COC/C(=C\c3cc(OC)c(OC)c(OC)c3)C2=O)cc(OC)c1OC	-5	43*	-3	nt
CN(c1ccccc1)S(=O)(=O)c1ccc(NC(=O)c2ccccc2)cc1	-1	3	-7	-1
C#CCOCCOCCOCCNc1nc(N2CCN(C(=O)CCCCCCCCCCNC(=O)[C@H](CCCCN)n3cc(C[C@@H](C)CC)nn3)CC2)nc(N2CCN(C(=O)CCCCCCCCCCNC(=O)[C@@H]([C@H](C)O)n3cc(C)nn3)CC2)n1	3	77*	-338	0
Cc1ccc(Cn2c(SCC(=O)Nc3cc(C)on3)nc3ccccc3c2=O)cc1	7	-6	65*	-1
COc1ccccc1NC(=O)CSc1nnc2ccc(-c3ccccn3)nn12	4	0	-9	0
COc1cccc(Cn2nnc(C(=O)Nc3ccc(C)cc3)c2N)c1	7	3	16*	0
COc1ccc2nc3oc(C(=O)NCc4cccs4)cc3cc2c1	-2	0	60*	1
O=C(CCN1CCN(C(c2ccccc2)c2ccccc2)CC1)N/N=C/c1ccc(O)cc1O	4	11	37*	0
COc1cccc(-c2sc3ccccc3c2-c2ccc(OCCN(C)C)cc2)c1	8	65*	-21	-1
CN=c1scc(-c2cccs2)n1/N=C/c1ccc(O)c(O)c1O	16	106*	-5	-6
CC(C)CN(C(=O)COC(=O)c1c(Cl)ccc(Cl)c1Cl)C1CCS(=O)(=O)C1 (stereo not drawn)	nt	-5	-1	0
C#CCOCCOCCOCCNc1nc(N2CCN(C(=O)[C@H](CCCCN)n3cc([C@@H](N)CO)nn3)CC2)nc(N2CCN(C(=O)[C@H](Cc3cc4ccccc4[nH]3)n3cc([C@@H](N)Cc4ccc(O)cc4)nn3)CC2)n1	nt	nt	nt	1
Cc1cc(C(C#N)c2ccc(Cl)cc2)c(Cl)cc1NC(=O)c1cc(I)cc(I)c1O (stereo not drawn)	14	36	-10	5.8*
Cc1nn(CC(=O)Nc2ccc3c(c2)nc(CCN2CCCCC2)n3C)c(=O)c2ccccc12	-2	2	4	nt
CC(=Nc1ccccc1)C1=C(O)C(CC(C)C)NC1=O (stereo not drawn)	11	0	-5	nt
CC(C)C(C(=O)OCC(=O)c1ccc2c(c1)NC(=O)CO2)N1C(=O)c2ccccc2C1=O (stereo not drawn)	-2	4	23*	1
COc1ccccc1NC(=O)c1nnn(CC(=O)Nc2ccccc2)c1N	-3	-8	1	-1
O=c1[nH]c2ccccc2c2nc(-c3cccc(S(=O)(=O)N4CCCC4)c3)nn12	-4	20	53*	0
COc1ccc(OC)c(-c2c3cc(O)c(=O)cc-3oc3cc(O)c(O)cc23)c1	4	-217	46*	-1
CCN(CC(=O)NCc1cccs1)C(=O)/C=C/c1cc(Br)ccc1OC(F)F	nt	-11	-18	?
COc1ccc(NC(=O)Cn2nnc(-c3ccccc3NC(=O)c3ccco3)n2)cc1	1	-14	26*	0
COc1ccc(N(CC(=O)Nc2ccc(Cl)cc2)S(=O)(=O)c2c(C)n[nH]c2C)cc1	0	-1	-6	-1
Cc1c(C(C)CCCO)oc(=O)c2c1Oc1c(C)c(C(C)C[C@H](C)O)oc(=O)c1C2 (stereo partly drawn)	7	9	-2	-2
O=C(NC1CC1)C1CCN(C2CCN(C(=O)Cc3ccc(F)cc3)CC2)CC1	-1	-6	1	0
CC1(C)C[C@H](O)[C@]2(CO)[C@H](O)C[C@]3(C)C(=CCC4[C@@]5(C)CC[C@H](O)C(C)(C)C5CC[C@]43C)[C@@H]2C1 (stereo partly drawn)	-5	11	-9	14*
